Bioassay records as filed in PubChem BioAssay.
Rows were chosen to be rich in hits. Some 7% of all compounds tested hit in one or more screens of this group.
IL1B secr inh: qHTS for Inhibitors of Inflammasome Signaling: IL-1-beta AlphaLISA Primary Screen. THP-1 LPS/ATP IL-1B secretion, AlphaLISA, 16 h; active compounds read low. activity change, % at 57.5 µM. actives 4.7% (n = 360,000). AID 743279, 2014; in the data active = activity change below about -50%; inconclusive = mostly about -30% to -49%; also: % is scaled to controls: 0 for no effect and ±100 for the full control effect
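THP-1 cells pretreated 1 hr with compounds (up to 57.5 uM final), then stimulated with LPS (250 ng/mL final) plus ATP (1.25 mM final); secreted IL-1B measured by AlphaLISA after 16 hr, decreased signal indicating inhibition.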
ATXN2 expr inh: Primary qHTS for Inhibitors of ATXN expression | HEK-293 ATXN2-luciferase reporter, luminescence, 24 h | Potency, µM (highest dose often 57 µM), inactives show at the top dose activity change, negative = inhibition, usual class: inhibitors | actives 0.72% (n = 360,000); also: potency is read from the fitted curve at half-maximal effect; % is scaled to controls: 0 for no effect and ±100 for the full control effect; nearly all actives have a fitted effect of over 55% in size
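qHTS (up to 57 uM final) was run with 24 h compound exposure of reporter cells at 37 °C. Each well was multiplexed: SteadyGlo luminescence measured ATXN2-luciferase expression after a fluorogenic Gly-Phe-AFC viability readout (25 uM final).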
DRD3 antagonist: qHTS of D3 Dopamine Receptor Antagonist: qHTS. D(3) dopamine receptor (Homo sapiens), P35462. D3R cells, DiscoveRx beta-arrestin luminescence, antagonist mode; active compounds read low. max response, negative = inhibition, %. actives 2.5% (n = 360,000). AID 652054, 2013; in the data active = max response below about -50%; inconclusive = no clear call, values can overlap the other calls; also: % is scaled to controls: 0 for no effect and ±100 for the full control effect
Target sequence (P35462 whole entry, looked up): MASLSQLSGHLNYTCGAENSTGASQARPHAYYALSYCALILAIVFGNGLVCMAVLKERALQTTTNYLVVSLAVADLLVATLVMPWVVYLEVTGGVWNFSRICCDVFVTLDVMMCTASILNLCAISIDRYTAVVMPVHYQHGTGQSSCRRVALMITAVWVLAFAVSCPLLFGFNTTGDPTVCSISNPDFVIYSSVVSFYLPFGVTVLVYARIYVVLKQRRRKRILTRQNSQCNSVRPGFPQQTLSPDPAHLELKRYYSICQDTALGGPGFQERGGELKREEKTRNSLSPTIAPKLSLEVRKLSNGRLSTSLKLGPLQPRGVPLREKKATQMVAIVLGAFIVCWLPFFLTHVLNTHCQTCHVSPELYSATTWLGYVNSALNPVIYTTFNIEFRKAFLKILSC
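Cells expressing the human receptor were seeded at 1500 cells/well, incubated overnight at 37 degrees C in 5% CO2, then exposed to library compounds with dopamine controls for 90 minutes at 37 degrees C before luminescent detection.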
a7 integrin act: qHTS for Activators of Integrin-Mediated Alleviation for Muscular Dystrophy; AID 624291, 2012; actives 0.064% (n = 350,000); alpha7betagal myoblasts, beta-gal FDG fluorescence, 48 h; Potency, µM (titrated, usually from 38.3 µM), for the others: at the top dose activation, usual class: activators;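 also: potency is read from the fitted curve at half-maximal effect; 100% = response of the positive control SU9516; nearly all actives have a fitted effect of over 60% in size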
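Alpha7betagal+/- myoblasts (passage 13) were plated 16-24 hr, then exposed to compounds (1:260 dilution of DMSO stock) for 48 hours at 37C. After MPER lysis, β-galactosidase reporter activity was read as FDG fluorescence (ex 480/em 540) after 30 minutes.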
S2 tox: Viability Counterscreen for Primary qHTS for Inhibitors of ATXN expression | S2 cells (HEK-293 line with an ATXN2-luciferase reporter) viability, CellTiter-Fluor protease fluorescence, 24 h | Potency, µM (series often up to 56.7 µM), hits mostly cytotoxic | actives 0.49% (n = 400,000); also: potency is read from the fitted curve at half-maximal effect; nearly all actives have a fitted effect of over 40% in size
D3 ag: qHTS of D3 Dopamine Receptor Agonist: qHTS. max activation, %. actives 0.58% (n = 410,000). D3R DiscoveRx beta-arrestin cells, luminescence, 90 min. AID 652048, 2013; in the data active = max activation above about 30%; also: 0% is about no effect
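Agonist-mode cell screen: cells plated at 1500/well and incubated overnight at 37 °C, then exposed to library compounds for 90 min at 37 °C. Detection reagent was added for 30–60 min at room temperature, and luminescence was read.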
The depositor's hits bear a star; i = inactive; ? = inconclusive; nt = no result shown; ! = a repeat was not active; [ ] = dose if it differs, or a comment. Unless noted, calls follow the shape of the dose curve; as a rule, active = well fitted curve in the direction sought with a large enough effect; inconclusive = small, poorly fitted or top-dose-only effect, or another doubt; inactive = no such curve, though single readings can be large; an effect the other way counts as inactive or inconclusive.

SMILES | IL1B secr inh | ATXN2 expr inh | DRD3 antagonist | a7 integrin act | S2 tox | D3 ag
Nc1ncnc2c1c(-c1ccc(Oc3ccccc3)cc1)cn2C1CCCC1 | 56 | -34% | 36 | nt | ? | 22
CC12C=CC(=O)C=C1CCC1C3CCC(O)(C(=O)CO)C3(C)CC(O)C12F (stereo not drawn) | -57* | -6% | 31 | 21% | i | 8
OC(COC(c1ccc(Cl)cc1)c1ccc(Cl)cc1)CN1CCc2ccccc2C1 (stereo not drawn) | -80* | 28µM* | -56* | -64% | nt | -13
COc1cc(C(=S)N2CCN(C(c3ccccc3)c3ccccc3)CC2)cc(OC)c1O | -50* | -16% | 12 | -4% | ? | 6
OC(CN1CC=C(/C=C/c2ccc(Br)cc2)CC1)c1ccccc1 (stereo not drawn) | -73* | -19% | 20 | 6% | i | -9
CN(C)c1ccc(N=C/C=C2/N(C)c3ccccc3C2(C)C)cc1 | -64* | nt | 10 | -34% | ? | -3
Clc1ccc(CN2CCC(c3nc4ccc(Cl)cc4[nH]3)CC2)cc1 | -61* | ? | -74* | -55% | ? | -8
CC(C)Cn1c(N)c(C(=O)COC(=O)Cc2cccs2)c(=O)n(C)c1=O | i | -17% | 6 | -24% | i | 4
CC1CN(c2snnc2C=C2C(=O)OC(C)(C)OC2=O)CC(C)O1 (stereo not drawn) | -80* | -1%[11.3 µM] | 2 | 0% | ? | 5
CCOC(=O)CP(=O)(c1ccccc1)c1ccccc1 | 53 | 7% | 15 | 0% | i | 2
Cc1cc(Cl)n2c(nc3cc(F)c(F)cc32)c1C#N | -101* | ? | ? | -66% | ? | -13
CCCCCc1nnc(NC(=O)Cc2ccc([N+](=O)[O-])cc2)s1 | 20 | 5%[11.3 µM] | 3 | -27% | i | -1
Cc1sc2ncn(-c3ccccc3)c(=O)c2c1C | -13 | nt | -11 | -7% | i | 1
O=C(Nc1ccncc1)c1c(Cl)cccc1Cl | -61* | 45% | 15 | 6% | i | 6
CCN(C[C@H]1N[C@@](Cc2ccccc2)(C(=O)OC)[C@H]2C(=O)N(Cc3ccccc3)C(=O)[C@@H]12)S(=O)(=O)c1ccccc1 | -13 | 6% | -72* | -4% | i | -14
CN(C)CCCNc1nc2cc(-c3cccc(Cl)c3)sc2c(=O)n1C | -25 | ? | -60* | nt | ? | -21
COc1ccccc1/C=C1\SC(N2CCC(C)CC2)=NC1=O | ? | 3% | -65* | ? | i | -24
CCn1c2ccccc2c2cc(NC(=O)COC(=O)C3CCC(=O)N3)ccc21 (stereo not drawn) | -22 | 18µM* | -14 | -15% | i | -2
COC(=O)[C@@]12CCCCN1[C@H](c1ccc(-c3ccc(Cl)c(Cl)c3)c(OC)c1)[C@@H]1C(=O)N(C)C(=O)[C@@H]12 | -52* | 1% | -23 | -8% | i | 41*
COc1ccc(OC)c(CCNC(=O)c2cc3c(-c4ccccc4F)nn(C)c3s2)c1 | nt | 25µM* | nt | nt | ? | 16
O=C(NCc1ccccc1)c1nc(S(=O)(=O)Cc2ccccc2)ncc1Cl | -98* | nt | -78* | -24% | ? | 1
Cc1ccc(Cl)cc1N1CCN(CC(O)COC(C)C)CC1 (stereo not drawn) | -2 | -6% | -79* | 0% | i | -14
Cn1c(CCCCCN)nc2ccccc21 | 24 | -9% | -64* | 12% | i | 0
O=C(C=Cc1ccc2c(c1)OCO2)c1ccccc1 | -72* | 36% | 1 | -40% | i | -12
Cc1ccc(S(=O)c2ccc([N+](=O)[O-])c3nonc23)cc1 (stereo not drawn) | ? | nt | ? | -49% | ? | -9
SMILES | IL1B secr inh | ATXN2 expr inh | DRD3 antagonist | a7 integrin act | S2 tox | D3 ag
Cc1ccc(OCc2nnc(SCC(=O)Nc3ccc4c(c3)OCCO4)n2Cc2ccco2)cc1 | -17 | 11% | 13 | -29% | i | 2
CCCCCn1c(CCNC(=O)c2cccs2)nc2ccccc21 | -77* | -11% | 5 | 20% | i | 1
Nc1[nH]c(C(=O)c2ccccc2)c(-c2ccc(Cl)cc2)c1C(=O)NCc1ccccc1 | 12 | 12% | 0 | nt | i | 57*
NC(Cc1ccc(C(F)(F)F)cc1)c1csc(Nc2ccc(C(=O)c3ccccc3)cc2)n1 (stereo not drawn) | -70* | 32µM* | 103 | nt | i | 7
CN1C(=O)c2cccc3c(S(N)(=O)=O)ccc1c23 | -88* | 6% | 6 | -21% | ? | 4
O=C(CN1CCN(c2cccc(Cl)c2)CC1)NCc1ccccc1 | -8 | nt | ? | 19% | i | 0
O=C(CC(C(=O)O)P(=O)(c1ccccc1)c1ccccc1)c1ccccc1 (stereo not drawn) | -50* | -5% | 3 | 1% | i | 16
COc1cc2c(cc1OC)CN(c1ccc(F)cc1[N+](=O)[O-])CC2 | -67* | 7% | -22 | ? | i | -16
CCCCCCCC1CC(CSC(=N)N)OC1=O (stereo not drawn) | -99* | 8% | ? | 17% | i | 1
CC(NC(=O)CCCCCNC(=O)N1CCn2c1nc1ccccc12)c1ccccc1 (stereo not drawn) | -53* | -13% | -9 | 9% | i | -2
Cc1nc(Cl)sc1C(=O)Nc1cccc(C(F)(F)F)c1 | -5 | -34% | 2 | 5% | ? | -4
CCc1ccccc1NC(=O)NC1CCCCC1 | 1 | 5% | 43 | 2% | i | -15
CCOCCn1c(COc2ccc(C)cc2)nc2ccccc21 | -23 | 47% | -12 | 11% | i | 1
CC1CCCC(NC(=O)COC(=O)[C@@H](NC(=O)c2ccccc2Cl)C(C)C)C1C (stereo partly drawn) | 35 | -12% | ? | 24% | i | 4
CCOc1ccc2nc(N(CCN(C)C)C(=O)c3ccc4c(c3)CCCC4)sc2c1 | -65* | -10% | -12 | 2% | i | -6
C=CCC[C@@H](Cc1ccc(F)cc1)C(=O)OC[C@@H](NC(=O)[C@@H](CC=C)CC(=O)N(CCO)Cc1ccccc1)c1ccccc1 | -67* | ? | 1 | -35% | ? | -8
CC1CCN(CCCNC(=O)c2ccc3c(=O)n(CCc4ccccc4)c(=O)[nH]c3c2)CC1 | -1 | 4% | -28 | -26% | i | -5
O=C(CCC(=O)Nc1ccc(Br)cc1)N/N=C/c1cc([N+](=O)[O-])ccc1O | 113 | ? | -59* | ? | i | -15
COc1cc(Cl)ccc1OC1(C)CCN(Cc2ccc3ccccc3c2)C1 (stereo not drawn) | 13 | -18% | -116* | nt | ? | -8
Cc1ccc(-c2nc3cccnc3o2)cc1NC(=O)COc1ccc(Cl)cc1C | -1 | 32µM* | 12 | 0% | 28µM* | 0
